Unmarked numbers belong to inactive results.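 The calls were made as follows: active = compounds picked for the later follow-up tests because of their potency and selectivity; inactive = compounds skipped in follow-up as weaker or less selective.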
Assay: PME-1 inhibitor potency by in-gel ABPP, dose response, selectivity assay for PME-1 inhibitor project, cell lysate, mouse brain cytosol, FP-rhodamine (AID 2366)
Settings: gel-based ABPP

Question: Which IC50 does the source give for `N#C/C(=C\c1cccn1S(=O)(=O)c1cccc([N+](=O)[O-])c1)S(=O)(=O)c1ccc(F)cc1` here?
Answer: Its IC50 is > 50 µM.

Question: For `CS(=O)(=O)/C(C#N)=C/c1cccn1S(=O)(=O)c1ccccc1`, which IC50 is on record?
Answer: Its IC50 is > 50 µM.

Question: For `CC(C)(C)S(=O)(=O)/C(C#N)=C/c1cccn1S(=O)(=O)c1ccccc1`, which IC50 is on record?
Answer: Its IC50 is > 50 µM.

Question: Which IC50 does the source give for `CS(=O)(=O)/C(C#N)=C/c1cccn1S(=O)(=O)c1ccc([N+](=O)[O-])cc1` here?
Answer: Its IC50 is > 50 µM.

Question: With `N#C/C(=C\c1cccn1S(=O)(=O)c1cccc(C#N)c1)S(=O)(=O)c1ccc(F)cc1` as the molecule, how does the IC50 read?
Answer: The IC50 was > 50 µM.

Reference: PubChem BioAssay AID2366 (The Scripps Research Institute Molecular Screening Center, 2010)
